# D1 antagonist – blocks dopamine activation of the human D1 receptor; activity change, negative = inhibition, % at 10 µM; AID 504652; HEK293 TREx D1 cells, calcium flux, dopamine EC80; stronger effect = lower value; 360,000 tested, 3.2% active; in the data active = activity change below about -30%; also: % is scaled to controls: 0 for no effect and ±100 for the full control effect
# Target sequence (P21728 whole entry, looked up): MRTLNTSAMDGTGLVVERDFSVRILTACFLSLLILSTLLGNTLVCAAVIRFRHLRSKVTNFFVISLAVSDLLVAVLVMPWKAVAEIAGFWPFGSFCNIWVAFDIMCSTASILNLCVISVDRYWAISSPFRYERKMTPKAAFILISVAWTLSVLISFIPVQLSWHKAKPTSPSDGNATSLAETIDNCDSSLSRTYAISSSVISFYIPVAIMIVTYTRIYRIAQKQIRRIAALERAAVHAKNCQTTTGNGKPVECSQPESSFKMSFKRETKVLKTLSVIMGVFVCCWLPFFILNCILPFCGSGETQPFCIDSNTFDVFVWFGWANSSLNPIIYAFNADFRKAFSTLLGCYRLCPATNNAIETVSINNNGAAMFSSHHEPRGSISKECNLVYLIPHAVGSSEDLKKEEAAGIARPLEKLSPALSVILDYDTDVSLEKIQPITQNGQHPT
#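 HEK293 T-REx cells expressing inducible, force-coupled D1 receptor; no-wash Ca dye, 30–90 min RT. Cmpd → 180 s read at 1 Hz → EC80 DA → 180 s read.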
# TRHR ag – agonists of human TRH receptor; P34981; TRHR cells, calcium flux fluo-8, FDSS agonist mode; activation, % at 2 µM; 360,000 tested, 0.18% active; AID 493084; also: 0% is about no effect
#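 TRHR-expressing cells loaded with fluo-8 calcium dye; 23 nL library compound pin-transferred, kinetic FDSS fluorescence (Ex 480/Em 530) recorded about 180 s for agonist-induced calcium release, before a 10 nM TRH EC20 addition for potentiator mode.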
# TRHR enhancer – allosterically enhances the human TRH receptor; P34981; TRHR cells, fluo-8 calcium fluorescence, EC20 TRH enhancement; enhancement, % at 2 µM; 360,000 tested, 0.66% active; AID 493056; in the data active = enhancement above about 30%; also: 0% is about no effect
#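 Enhancer read-out: after compound pinning and an initial kinetic agonist-mode read, an EC20 of TRH (10 nM final) was injected and fluo-8 calcium signal (Ex 480/Em 530) followed at 1 s/cycle for 100 cycles in TRHR-expressing cells.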
# D1 agonist – activates the human D1 dopamine receptor; HEK293 T-REx D1 cells, calcium flux, agonist mode; activation, % at 2 µM; 360,000 tested, 1% active; AID 504660; also: 0% is about no effect
#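 Tetracycline-induced HEK293 TREx D1 cells, force-coupled to calcium signalling, were dye-loaded with a no-wash calcium kit. Compound was pin-added after a 10 s baseline. Fluorescence was read kinetically at 1 cycle/s for 180 s, with calcium rises flagged as agonism.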
# D1 PAM – enhances dopamine response at the human D1 receptor; P21728; HEK293 TREx D1 cells, calcium flux, dopamine EC20 potentiation; potentiation, % at 10 µM; 360,000 tested, 0.036% active; AID 504651; in the data active = potentiation above about 30%; also: 0% is about no effect
# * hit, by the source's call; . = no result given. Rows were chosen to be rich in hits. Some 4.7% of all compounds tested hit in one or more screens of this group. Rule as the data show it, unless noted: active = activation above about 30%; inactive = the rest.
SMILES,D1 antagonist,TRHR ag,TRHR enhancer,D1 agonist,D1 PAM
CCNC(=O)c1c(NC(=O)Cc2coc3cc(C)ccc23)sc2c1CCCC2,-2,0,0,5,-1
Cc1cccc(OCCCCn2c(C3CC(=O)N(c4ccccc4Cl)C3)nc3ccccc32)c1 (stereo not given),-1,1,33*,25,-3
COc1ccc(N(CC(=O)N/N=C/c2cccnc2)S(=O)(=O)c2ccc(C)cc2)cc1OC,-52*,0,-3,3,-5
Cc1nc2ccc(S(=O)(=O)NCC(=O)N3CCN(c4ccccc4)CC3)cc2s1,-39*,0,-7,1,-5
CCOC(=O)Cc1cc(C(=O)Nc2ccc(Br)cc2)sc1-c1ccc(C)cc1,-5,2,-4,11,-2
COc1ccc(OCCSc2nnc(Cc3cccc4ccccc34)n2N)cc1,-20,0,-3,3,-2
C=Cc1ccc(CN2C(=O)N(c3cccc(Cl)c3)S(=O)(=O)c3ccccc32)cc1,-92*,1,0,3,-4
COc1ccc2sc(N(Cc3cccnc3)C(=O)CCc3ccccc3)nc2c1,.,-1,12,34*,-2
CCN(CC)c1ccc(C(=O)NCc2ccc3c(c2)CCN3C(=O)c2ccc(F)cc2)cc1,-5,0,9,5,0
O=C(NCc1ccco1)c1ccc2c(c1)C(=O)c1ccccc1-2,-31*,0,2,2,-4
Cc1ccc(NC(=O)COC(=O)Cn2cnc3ccccc32)cc1S(=O)(=O)N(C)C,-85*,0,17,-1,-3
Cc1cc(Nc2ccc(Br)c(C)c2)n2nc(-c3ccco3)nc2n1,11,-1,-1,4,-1
CCc1cccc(NC(=O)CC2Oc3ccc(C)cc3NC2=O)c1 (stereo not given),-12,0,-7,0,-1
Cc1ccccc1OCC(O)Cn1nnc2ccccc21 (stereo not given),-55*,-1,-3,20,-9
Cc1cccc(C(=O)NC2CC3CCC(C2)N3C)c1 (stereo not given),-25,1,-2,3,-4
CNc1nc(-c2ccc3c(c2)CCN3C(=O)c2cccc(F)c2)cs1,-18,-1,-9,3,-4
O=S(=O)(NCC1CCCO1)c1ccccc1 (stereo not given),1,0,0,1,-2
CC(NC(=O)Nc1nnc(C(F)(F)F)s1)(C(F)(F)F)C(F)(F)F,-29,12,3,41*,-8
COc1cccc(-c2nc3c(C#N)c[nH]n3c2NC2CCCCC2)c1OC,0,0,14,1,1
COc1cccc2cc(C(=O)CS(=O)(=O)c3ccc(Cl)cc3)c(=O)oc12,34,1,34*,3,2
Cc1nc2nc(SCC(=O)C(C)(C)C)[nH]c2cc1Br,-47*,1,-6,0,-8
CCN(CC)S(=O)(=O)c1ccc(C(=O)NNC(=O)c2cccs2)cc1,-42*,0,6,2,-1
COc1ccc(F)cc1S(=O)(=O)Nc1cc2c3c(c1)CC(=O)N3CCC2,-17,0,7,2,-6
O=C(Cc1ccc([N+](=O)[O-])cc1)N1CCN(c2ccc([N+](=O)[O-])cc2)CC1,7,0,-7,3,-8
C[C@@H]1C[C@H](O)c2cc(Cl)ccc2N1,10,0,-8,0,0
SMILES,D1 antagonist,TRHR ag,TRHR enhancer,D1 agonist,D1 PAM
Cc1ccc(CNC(=O)Nc2cc(C(=O)NCc3cccc(F)c3)ccc2N2CCCC2)cc1,-15,-1,10,3,0
COc1cc(CNCc2ccc(Br)cc2)cc(OC)c1,-4,0,14,82*,-8
CC(C)(C)c1ccc(C2SCC(=O)N2c2cccc(C(=O)O)c2)cc1 (stereo not given),-33*,0,-4,3,-7
CCCCCCc1cc2cc(S(=O)(=O)c3ccc(C)cc3)c(=O)oc2cc1O,-8,29,47*,27,-7
c1ccc(-c2nc(N3CCOCC3)c3ccccc3n2)nc1,-34*,0,-1,1,-6
COc1cc(NC(=O)c2noc3c2CC(C(C)(C)C)CC3)cc(OC)c1OC (stereo not given),-7,-1,3,-2,1
O=C(Cn1cnc2nc3c(cc2c1=O)CCCC3)N1CCN(c2ccccc2)CC1,1,0,32*,1,-1
Cc1ccc(S(=O)(=O)NCCc2c[nH]c3ccccc23)cc1,-19,0,-1,4,-6
CC(C)NC(=O)Cn1c(=O)cnc2ccccc21,-55*,0,-1,4,-5
Cc1cccc(Nc2n[nH]c(C)c2[N+](=O)[O-])c1,-37*,0,-7,20,-7
O=C(Nc1cccc(Cl)c1Cl)c1snnc1-c1ccccc1,8,0,-2,26,-4
COc1ccc(Cn2c(=O)c3c(nc(NCCO)n3C)n(C)c2=O)cc1,-33*,0,-1,0,-5
O=C(CCCn1c(=O)c2ccccc2n(Cc2ccc(F)cc2Cl)c1=O)NCCc1ccc(Cl)cc1,1,0,-1,-2,0
COc1cn(CC(=O)Nc2ccccc2)c(CN2CCCCC2)cc1=O,-27,0,3,0,-3
Cc1ccc(S(=O)(=O)n2nc(-c3ccc(Cl)cc3)nc2NCc2ccc(F)cc2)cc1,-48*,1,28,11,2
O=c1ccc(OCCOc2ccccc2)nn1-c1ccccc1,-3,0,-2,3,-5
CC(=O)Nc1ccc(S(=O)(=O)N(C)CC(=O)N(C)Cc2sccc2C)cc1,-32*,0,1,1,-9
CCOC(=O)Cn1c(=O)n(CC2CCCO2)c2nc(-c3ccc(OC)cc3OC)nc(C(N)=O)c21 (stereo not given),1,0,42*,1,0
COc1ccc(C2=NO[C@@H]3C(=O)N(C4CCCCC4)C(=O)[C@H]23)cc1OC,-35*,2,-2,26,-7
COc1ccc(C2C3C(=O)N(N(C)c4ncc(C(F)(F)F)cc4Cl)C(=O)C3ON2C)cc1 (stereo not given),-31*,0,2,5,-2
c1ccc(CNCc2nnc(-c3cc4ccccc4[nH]3)o2)cc1,12,1,0,5,0
CCCC(=O)Nc1ccc2c(c1)C(=O)NC2=O,-19,0,4,0,-5
CCOC(=O)c1c(-c2ccc(C)cc2)csc1NC(=O)c1cc(=O)c2cc(C)cc(C)c2o1,8,0,1,2,-2
c1ccc(COc2ccc(OCCCNC3CCCC3)cc2)cc1,-26,3,0,35*,1
Cc1ccccc1CCNC(=O)Cn1ccc2cc(S(=O)(=O)N3CCCC3)ccc21,8,0,30*,3,-6

# Bioassay records from PubChem BioAssay.
